The record followed here is PubChem BioAssay AID2570 (National Center for Advancing Translational Sciences (NCATS), 2010).

“And” between values parts separate entries of the source, which are not always exact repeats. Equal entries are not always repeated. Records with an inconclusive call do not appear. Unmarked numbers belong to inactive results. The call rests on the fitted dose curve; in most records, active means well fitted curve in the direction sought with a large enough effect; inconclusive means small, poorly fitted or top-dose-only effect, or another doubt; inactive means no such curve, though single readings can be large or run the other way.

Chain of Vasopressin V1b receptor (Homo sapiens) (P47901 whole entry, looked up): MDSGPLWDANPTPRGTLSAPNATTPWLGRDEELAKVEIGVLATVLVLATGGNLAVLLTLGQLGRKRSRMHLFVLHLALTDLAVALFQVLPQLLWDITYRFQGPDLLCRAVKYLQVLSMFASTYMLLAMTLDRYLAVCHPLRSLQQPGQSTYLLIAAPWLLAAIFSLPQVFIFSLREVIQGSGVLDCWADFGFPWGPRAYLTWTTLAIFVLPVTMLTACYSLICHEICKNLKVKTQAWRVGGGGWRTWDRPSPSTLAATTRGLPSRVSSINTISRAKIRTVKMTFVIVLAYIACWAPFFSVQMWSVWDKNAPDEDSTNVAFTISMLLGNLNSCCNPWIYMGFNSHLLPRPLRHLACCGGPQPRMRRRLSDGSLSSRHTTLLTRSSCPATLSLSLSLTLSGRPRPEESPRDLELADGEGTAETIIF

This assay addresses Vasopressin V1b receptor (Homo sapiens) (UniProt P47901). Nature of the assay: Counterscreen Concentration-Response Assay for Antagonists of the Neuropeptide S Receptor: Vasopressin Receptor Calcium Signal Transduction. Particulars: CHO-AVPR1B, vasopressin-stimulated calcium fluorescence, FDSS. An excerpt:
NIH Chemical Genomics Center [NCGC] NIH Molecular Libraries Probe Production centers Network [MLPCN] MLPCN Grant: X01-DA026210-01 Assay Submitter (PI): Heilig, Markus Alexander NCGC Assay Overview: Neuropeptide S receptor (NPSR), previously known as GPR154, is a recently de-orphanized G protein coupled receptor. Its endogenous ligand is the 20 amino acids peptide Neuropeptide S (NPS). […] NPS and its receptor are found in various tissues. Specifically they are highly expressed in brain areas that have been implicated in modulation of arousal, stress and anxiety. Central administration of NPS in mice produces an unusual profile of activity by inducing wakefulness and arousal, while at the same time suppressing anxiety. Therefore, NPSR may represent a novel drug target for the treatment of sleep and anxiety disorders. To identify NPSR antagonists, we developed a cell-based assay with transfected NPS receptor. NPS can stimulate the production of cAMP as well as release intracellular calcium in Chinese hamster ovary cells stably expressing NPS receptor. This change in intracellular calcium can be detected using a calcium indicator dye on a calcium imaging plate reader system (FDSS). To validate the specific action of compounds on the NPS receptor, a counterscreen was developed that tests compounds' antagonism of AVPR1B vasopressin receptor stimulation by vasopressin. […] shares 27% identity with the NPS receptor.
NCGC Assay Protocol Summary: A Chinese hamster ovary (CHO) cell line stably expressing human vasopressin receptor (AVPR1B) was maintained in F-12 Kaighn's media (Invitrogen, Carlsbad, CA, 21127) supplemented with 10 % FBS, 100 units/ml penicillin, 100 ug/ml streptomycin and 250 ug/ml geneticin at 37C, 5% CO2 in a humidified atmosphere. Before the assay, aliquots of cells were frozen and stored at -135C. The assay was performed on a FDSS-7000 kinetic plate reader in 1536-well format. The maximums of kinetic fluorescence responses were converted into text files using the instrument's software data export utility. Data for antagonist response were normalized to the controls for basal activity (DMSO only) and 100% inhibition (no signal). AC50 values were determined from concentration-response data modeled with the standard Hill equation. CHO-V1B 1536-well FDSS assay protocol: (1) Frozen CHO-V1B cells were thaw, washed once with fresh media and resuspended in F-12 Kaighn's media supplemented with 10 % FBS, 100 units/ml penicillin and 100 ug/ml streptomycin. Cells were plated at 3 ul/well (1200 cells) to black, clear-bottom, tissue-culture treated 1536-well plates, and then cultured at 37C, 5 % CO2 for 16 to 30 hours. (2) Add 3 ul of calcium dye (from High Performance PBX Calcium Assay Kit, BD Biosciences). The calcium dye was prepared according to the manufactory's instruction. (3) Incubation at 37C, 5 % CO2 for 60 min. (4) Add 23 nl/well of compound in DMSO solution. The final titration for each compound was between 0.6 nM and 46 uM. (5) Load plates to FDSS-7000. The following steps were performed on FDSS-7000. (6) Record fluorescent background (Ex 480 nm, Em 520-560 nm) for 10 s. (7) Add 2 ul of stimulation reagent (1X HBSS buffer, 0.1% BSA, 60 nM vasopressin). Record antagonist response (Ex 480 nm, Em 520-560 nm) for 180 s. Keywords: MLSMR, MLPCN, NIH Roadmap, qHTS, NCGC, NPS, Neuropeptide S Antagonists
For the compound `O=C1OC(c2ccccc2)(c2ccccc2)N2CCN(C(=O)NCc3ccc(F)cc3)CC12` (stereo not given), the max response was 22.2% and 17.7%.
Under `COc1ccc(C2c3c(N)nc(Cc4ccccc4)nc3Oc3ccc4ccccc4c32)cc1OC` (stereo not given) stands -15.7%; under `N=c1c2c(ccn1CCc1ccccc1)Oc1ccc3ccccc3c1C2c1ccccc1` (stereo not given), 11.4%; under `N#CC1=C(NC=NCc2ccccc2)Oc2ccc3ccccc3c2C1c1ccccc1` (stereo not given), -19%.
`COc1cccc(C2c3c(ncn(CCN4CCOCC4)c3=N)Oc3ccc4ccccc4c32)c1` (stereo not given): the max response is -2.37%.
Under `COc1cccc(C2c3c(ncn(-c4cccc(Br)c4)c3=N)Oc3ccc4ccccc4c32)c1` (stereo not given) stands -12.3%; under `COc1ccc(C2c3c(n(Cc4ccccc4)cnc3=N)Oc3ccc4ccccc4c32)cc1OC` (stereo not given), -20.3%.
Then `COc1cccc(C2c3c(ncn(-c4cccc(C)c4)c3=N)Oc3ccc4ccccc4c32)c1` (stereo not given), with -55.3%; and `O=C(Cc1ccccc1)Nc1ncnc2c1C(c1ccccc1)c1c(ccc3ccccc13)O2` (stereo not given), with 7.19%.
With `Cc1c(P(=S)(c2ccccc2)c2ccccc2)c2ccccc2n1C(=O)Cc1ccccc1`, the max response is 5.72%.
Then `CCOC(=O)CCCC(=O)Nc1ncnc2c1C(c1ccccc1)c1c(ccc3ccccc13)O2` (stereo not given), with -39.8%; and `COc1cccc(C2c3c(ncn(Cc4cccs4)c3=N)Oc3ccc4ccccc4c32)c1` (stereo not given), with 22.2%.
Under `CCOC(=O)CC(=O)Nc1ncnc2c1C(c1ccccc1)c1c(ccc3ccccc13)O2` (stereo not given) stands -17.5%; under `CCOC(=O)CCC(=O)Nc1ncnc2c1C(c1ccccc1)c1c(ccc3ccccc13)O2` (stereo not given), -0.278%.
Then `COc1cccc(C2c3c(ncn(-c4ccccc4C#N)c3=N)Oc3ccc4ccccc4c32)c1` (stereo not given), with 2.63%; and `Cc1c(P(=S)(c2ccccc2)c2ccccc2)[n+]2ccccc2n1C/C=C/c1ccccc1`, with 1.44%; and `COc1cccc(C2c3c(ncn(-c4ccccc4Cl)c3=N)Oc3ccc4ccccc4c32)c1` (stereo not given), with 1.44%.
Take `COc1cccc(C2c3c(ncn(-c4ccncc4)c3=N)Oc3ccc4ccccc4c32)c1` (stereo not given): the max response was 23.2%.
Under `COc1ccc(C2c3c(n(CCCc4ccccc4)cnc3=N)Oc3ccc4ccccc4c32)cc1OC` (stereo not given) stands -23.2%; under `COc1cccc(C2c3c(ncn(-c4cccnc4)c3=N)Oc3ccc4ccccc4c32)c1` (stereo not given), -4.29%; under `N=c1c2c(ncn1CCN1CCOCC1)Oc1ccc3ccccc3c1C2c1ccccc1` (stereo not given), 25.9%.
Then `COc1cccc(C2c3c(ncn(-c4ccccc4)c3=N)Oc3ccc4ccccc4c32)c1OC` (stereo not given), with -5.77%.
`COc1cccc(C2c3c(ncn(-c4ccccc4OC)c3=N)Oc3ccc4ccccc4c32)c1` (stereo not given): the max response was -19.5%.
Under `CC(C)(C)OC(=O)Nc1ncnc2c1C(c1ccccc1)c1c(ccc3ccccc13)O2` (stereo not given) stands 14.3%; under `COc1cccc(C2C(C#N)=C(NC(=O)NCc3ccccc3)Oc3ccc4ccccc4c32)c1` (stereo not given), -21.8%.
Under `COc1ccc(C2c3c(ncn(CCc4ccccc4)c3=N)Oc3ccc4ccccc4c32)cc1OC` (stereo not given) stands 7.55%; under `Cc1c(P(=S)(c2ccccc2)c2ccccc2)[n+]2ccccc2n1CCCc1ccccc1`, -9.72%; under `COc1ccc(C2c3c(nc(C)[nH]c3=O)Oc3ccc4ccccc4c32)cc1OC` (stereo not given), -25.8%.
Under `CCOc1ccc(C2c3c(ncn(-c4ccccc4)c3=N)Oc3ccc4ccccc4c32)cc1OCC` (stereo not given) stands -23.4%; under `COc1ccc(C2c3c(nc(CCCc4ccccc4)[nH]c3=O)Oc3ccc4ccccc4c32)cc1OC` (stereo not given), 12%; under `Nc1ncnc2c1C(c1ccccc1)c1c(ccc3ccccc13)O2` (stereo not given), 4.27%.
Turning to `COc1cccc(C2c3c(ncn(-c4ccc(F)cc4)c3=N)Oc3ccc4ccccc4c32)c1` (stereo not given), the max response is -36.5%.
Under `COc1ccc(C2c3c(N)nc(CCc4ccccc4)nc3Oc3ccc4ccccc4c32)cc1OC` (stereo not given) stands -20.6%; under `N=c1c2c(ccn1CCCCc1ccccc1)Oc1ccc3ccccc3c1C2c1ccccc1` (stereo not given), 19.5%; under `COc1ccc(C2c3c(ncn(CCN4CCOCC4)c3=N)Oc3ccc4ccccc4c32)cc1OC` (stereo not given), -15.6%.
Under `O=C(CCc1ccccc1)Nc1ncnc2c1C(c1ccccc1)c1c(ccc3ccccc13)O2` (stereo not given) stands -23%; under `CCOC(=O)c1ccc(-n2cnc3c(c2=N)C(c2cccc(OC)c2)c2c(ccc4ccccc24)O3)cc1` (stereo not given), 17.2%; under `COc1cccc(C2c3c(ncn(-c4cccc(F)c4)c3=N)Oc3ccc4ccccc4c32)c1` (stereo not given), -14.9%.
Then `Cc1c(P(=S)(c2ccccc2)c2ccccc2)c2ccccc2n1C/C=C/c1ccccc1`, with 0.93%; and `COc1ccc(C2c3c(ncn(Cc4ccccc4)c3=N)Oc3ccc4ccccc4c32)cc1OC` (stereo not given), with -10.2%.
